Laboratory results from PubChem BioAssay (NCATS).
Inconclusive results are not listed. Active and inactive are the calls of the source. Calls come from the whole dose curve; as a rule, active = well fitted activation curve with a large enough effect; inconclusive = small, poorly fitted or top-dose-only effect; inactive = flat fitted curve, though single readings scatter.

assay: Validation screen for small molecules that induce DNA re-replication in SW480 colon adenocarcinoma cells (AID 504364); details: DNA re-replication phenotype (high-content imaging); series mostly up to 46.1 µM
Source text: H Molecular Libraries Probe Production Network [MLPCN]
NIH Chemical Genomics Center [NCGC]
Assay Provider: Melvin DePamphilis, NICHD, NIH
Eukaryotic cells normally restrict genome duplication to once per cell division. When this process is aberrant, DNA re-replication occurs when cells reinitiate DNA replication before the first round of replication is complete. DNA re-replication induces the DNA damage response, arrests cell proliferation, and triggers apoptosis. The cell cycle components cyclin A, Cdt-1, Cdc6 and geminin are critical regulators of this process and their misregulation results in DNA re-replication in normal and cancer cells. To identify compounds that induce re-replication in normal cells, an image-based assay was used to measure DNA content of nuclei, as detected by the fluorescent DNA binding dye, Hoechst. Cell nuclei were imaged by a fluorescence scanning plate imager and compounds that induce DNA re-replication were identified by the increase of nuclei with elevated fluorescence intensity.#
For screening, 250 cells in 5 uL/well were dispensed into black clear 1536-well plates (Aurora) using a solenoid-based dispenser. Following transfer of 23 nL compound or DMSO vehicle by a pin tool, the plates were incubated 48 hr at 37 C and 5% CO2. After addition of 1 uL/well Hoescht stain, the plates were incubated 40 min at 37 C, 5% CO2 and total intensity of fluorescent objects (nuclei) were enumerated by an Acumen Explorer Ex3 (TTP LabTech) fluorescence scanning plate imager (405 nm excitation, 500-530 nm emission).
Keywords: NIH Roadmap, MLPCN, MLI, MLSMR, qHTS, NCGC, DNA replication, cancer

SMILES | outcome
CNCCC(Oc1ccccc1OC)c1ccccc1 (stereo not given) | inactive
OC(CCN1CCCCC1)(c1ccccc1)C1CCCCC1 (stereo not given) | inactive
CN(C(=O)CCCOc1ccc2[nH]c(=O)ccc2c1)C1CCCCC1 | inactive
CN(C)C(=O)Oc1cccc([N+](C)(C)C)c1 | inactive
CSc1ccc(C(=O)c2[nH]c(=O)[nH]c2C)cc1 | inactive
CC(C)NCC(O)c1cc(O)cc(O)c1 (stereo not given) | inactive
CCc1c(C)[nH]c2c1C(=O)C(CN1CCOCC1)CC2 (stereo not given) | inactive
CCN1CCC[C@H]1CNC(=O)c1c(O)c(Cl)cc(Cl)c1OC | inactive
CN1CCN(CC(=O)N2c3ccccc3C(=O)Nc3cccnc32)CC1 | inactive
CCC(=O)c1ccc2c(c1)N(CCCN(C)C)c1ccccc1S2 | inactive
CN(C)C(=O)Oc1ccc[n+](C)c1 | inactive
CCCCNc1ccc(C(=O)OCCN(C)C)cc1 | inactive
NC(=O)c1ncn([C@@H]2O[C@H](CO)[C@@H](O)[C@H]2O)c1O | inactive
Cc1scc2c1N(C(=O)CN1CCN(C)CC1)c1ccccc1NC2=O | inactive
Cc1nc2c([nH]1)c(=O)n(C)c(=O)n2Cc1ccco1 | inactive
O=C(O)CN(CCN(CC(=O)O)CC(=O)O)CCN(CC(=O)O)CC(=O)O | inactive
CN=C(NC#N)NCCSCc1nc[nH]c1C | inactive
Nc1c2c(nc3ccccc13)CCCC2O (stereo not given) | inactive
CNCCCN1c2ccccc2CCc2ccccc21 | inactive
CC(C)(C)NCC(O)c1cc(O)cc(O)c1 (stereo not given) | inactive

SMILES | outcome
COCCOC(=O)C1=C(C)NC(C)=C(C(=O)OC(C)C)C1c1cccc([N+](=O)[O-])c1 (stereo not given) | inactive
CN(C)CCOC(=O)COc1ccc(Cl)cc1 | inactive
CN(C)CC[C@@H](c1ccc(Br)cc1)c1ccccn1 | inactive
CCCN(CCC)C(=O)C(CCC(=O)O)NC(=O)c1ccccc1 (stereo not given) | inactive
Cc1cc(C)c(/C=C2\C(=O)Nc3ccccc32)[nH]1 | inactive
Cc1nnc(SCC2=C(C(=O)O)N3C(=O)[C@@H](NC(=O)Cn4cnnn4)[C@H]3SC2)s1 | inactive
CCCOc1ccccc1-c1nc2n[nH]nc2c(=O)[nH]1 | inactive
CC(=O)Nc1nnc(S(N)(=O)=O)s1 | inactive
C[N+](C)(C)CCCCCCCCCC[N+](C)(C)C | inactive
CCOC(=O)c1cnc2c(cnn2CC)c1NN=C(C)C | inactive
CC(C)COCC(CN(Cc1ccccc1)c1ccccc1)N1CCCC1 (stereo not given) | inactive
N[C@@H](COP(=O)(O)O)C(=O)O | inactive
COCCCC/C(=N\OCCN)c1ccc(C(F)(F)F)cc1 | inactive
CCCCCN(CCCCC)C(=O)C(CCC(=O)O)NC(=O)c1ccc(Cl)c(Cl)c1 (stereo not given) | inactive
CCO/C([O-])=N/c1c[n+](N2CCOCC2)no1 | inactive
CCOC(=O)C1=C(C)NC(C)=C(C(=O)OC)C1c1cccc([N+](=O)[O-])c1 (stereo not given) | inactive
C#CCN(C)CCCOc1ccc(Cl)cc1Cl | inactive
CC(C)NNC(=O)c1ccncc1 | inactive
NC(N)=NC(=O)Cc1c(Cl)cccc1Cl | inactive
C(=C\c1ccccc1)/CN1CCN(C(c2ccccc2)c2ccccc2)CC1 | inactive
